# Biological target: PUM1 PUF domain R5-KRG (Homo sapiens, UniProt Q14671 828-1176, C1007K;Q1011G)
# Assay: yeast three-hybrid, YBZ-1, SC-Leu-His + 0.5 mM 3-AT, 4 days
# Conditions: tags: N-Gal4 AD-HA kept; label: inside an RPR1-promoter hybrid RNA with tandem MS2 sites; ssRNA
# Summary of the method: (§1)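 The interaction score is the logarithmic change in variant frequency from input to selection. It uses log2, with a pseudocount of 1 for absent variants, and frequencies came from PCR-amplified, Illumina-sequenced repeat regions. The libraries were Pumilio-1 PUF domains randomized at the three base-contacting residues per repeat, co-expressed with matching RNA elements in strain YBZ-1 (LexA–MS2 coat fusion, HIS3 reporter). Plating lasted four days on SC-Leu (input) or SC-Leu-His + 0.5 mM 3-AT (selection).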
row,Sequence,binding signal
1,GGCUAGAACUAGUGGAUCCCCCGGCGCCCGGCGGCUCGAGCCCGGGUAAGUGUCAAUAGUCUGCAUGCCGCCGGGCGCCAUGCCUGCAGGUCGACUCUAGAAAACAUG,3.68 log2 enrichment (interaction score)
2,GGCUAGAACUAGUGGAUCCCCCGGCGCCCGGCGGCUCGAGCCCGGGUAAGUGUAAAUAGUCUGCAUGCCGCCGGGCGCCAUGCCUGCAGGUCGACUCUAGAAAACAUG,1.97 log2 enrichment (interaction score)
3,GGCUAGAACUAGUGGAUCCCCCGGCGCCCGGCGGCUCGAGCCCGGGUAAGUGUUAAUAGUCUGCAUGCCGCCGGGCGCCAUGCCUGCAGGUCGACUCUAGAAAACAUG,4.3 log2 enrichment (interaction score)

# Biological target: PUM1 PUF domain R4-DWC (Homo sapiens, UniProt Q14671 828-1176, N971D;H972W;Q975C)
# Assay: as above
# Conditions: tags: N-Gal4 AD-HA kept; label: inside an RPR1-promoter hybrid RNA with tandem MS2 sites; ssRNA
# Summary of the method: as §1
row,Sequence,binding signal
1,GGCUAGAACUAGUGGAUCCCCCGGCGCCCGGCGGCUCGAGCCCGGGUAAGUGUAAAUAGUCUGCAUGCCGCCGGGCGCCAUGCCUGCAGGUCGACUCUAGAAAACAUG,2.81 log2 enrichment (interaction score)
2,GGCUAGAACUAGUGGAUCCCCCGGCGCCCGGCGGCUCGAGCCCGGGUAAGUGUAUAUAGUCUGCAUGCCGCCGGGCGCCAUGCCUGCAGGUCGACUCUAGAAAACAUG,2.64 log2 enrichment (interaction score)
3,GGCUAGAACUAGUGGAUCCCCCGGCGCCCGGCGGCUCGAGCCCGGGUAAGUGUACAUAGUCUGCAUGCCGCCGGGCGCCAUGCCUGCAGGUCGACUCUAGAAAACAUG,2.72 log2 enrichment (interaction score)

# Biological target: PUM1 PUF domain R5-GKE (Homo sapiens, UniProt Q14671 828-1176, C1007G;R1008K;Q1011E)
# Assay: as above
# Conditions: tags: N-Gal4 AD-HA kept; label: inside an RPR1-promoter hybrid RNA with tandem MS2 sites; ssRNA
# Summary of the method: as §1
row,Sequence,binding signal
1,GGCUAGAACUAGUGGAUCCCCCGGCGCCCGGCGGCUCGAGCCCGGGUAAGUGUCAAUAGUCUGCAUGCCGCCGGGCGCCAUGCCUGCAGGUCGACUCUAGAAAACAUG,1.37 log2 enrichment (interaction score)
2,GGCUAGAACUAGUGGAUCCCCCGGCGCCCGGCGGCUCGAGCCCGGGUAAGUGUUAAUAGUCUGCAUGCCGCCGGGCGCCAUGCCUGCAGGUCGACUCUAGAAAACAUG,2.85 log2 enrichment (interaction score)
3,GGCUAGAACUAGUGGAUCCCCCGGCGCCCGGCGGCUCGAGCCCGGGUAAGUGUGAAUAGUCUGCAUGCCGCCGGGCGCCAUGCCUGCAGGUCGACUCUAGAAAACAUG,4.81 log2 enrichment (interaction score)

# Biological target: PUM1 PUF domain R1-KLV (Homo sapiens, UniProt Q14671 828-1176, S863K;R864L;Q867V)
# Assay: as above
# Conditions: tags: N-Gal4 AD-HA kept; label: inside an RPR1-promoter hybrid RNA with tandem MS2 sites; ssRNA
# Summary of the method: as §1
row,Sequence,binding signal
1,GGCUAGAACUAGUGGAUCCCCCGGCGCCCGGCGGCUCGAGCCCGGGUAAGUGUAAAUUGUCUGCAUGCCGCCGGGCGCCAUGCCUGCAGGUCGACUCUAGAAAACAUG,4.79 log2 enrichment (interaction score)
2,GGCUAGAACUAGUGGAUCCCCCGGCGCCCGGCGGCUCGAGCCCGGGUAAGUGUAAAUGGUCUGCAUGCCGCCGGGCGCCAUGCCUGCAGGUCGACUCUAGAAAACAUG,3.18 log2 enrichment (interaction score)
3,GGCUAGAACUAGUGGAUCCCCCGGCGCCCGGCGGCUCGAGCCCGGGUAAGUGUAAAUCGUCUGCAUGCCGCCGGGCGCCAUGCCUGCAGGUCGACUCUAGAAAACAUG,3.95 log2 enrichment (interaction score)

# From paper PMC8384837, “Expanding the binding specificity for RNA recognition by a PUF domain”
